About 79,000 compounds went through this panel and 15% of them were active in at least one assay; those are over-represented in the sample as a whole. Calls of active or inactive are those of the source. Rule as the data show it: active = growth inhibition above about 70%; inactive = the rest.
Key:
[1] = NCI Yeast Anticancer Drug Screen. Data for the rad50 strain (AID 155);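 also: 0% = growth of vehicle-only cultures of the same strain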; conditions: S. cerevisiae rad50 strain growth inhibition; at 50.0 µM; stronger effect = higher value
Summary of the method: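 Compounds were tested on a yeast strain with an engineered DNA damage repair alteration; the reported value is growth inhibition normalised to vehicle treatment.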

[2] = NCI Yeast Anticancer Drug Screen. Data for the mec2-1 strain (AID 157); conditions: S. cerevisiae mec2-1 strain, at 50.0 µM, stronger effect = higher value
Summary of the method: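 Each compound was tested on mec2-1 yeast, a strain altered in DNA damage repair or cell cycle control. Growth inhibition is reported relative to vehicle.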

[3] = NCI Yeast Anticancer Drug Screen. Data for the sgs1 mgt1 strain (AID 161);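 also: 0% = growth of cultures given vehicle only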; conditions: S. cerevisiae sgs1 mgt1 strain, at 50.0 µM, stronger effect = higher value
Summary of the method: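 Read-out: growth inhibition vs vehicle controls. Cells: mutant yeast strain deficient in DNA damage repair.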

[4] = NCI Yeast Anticancer Drug Screen. Data for the cln2 rad14 strain (AID 165);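 also: 0% = growth equal to vehicle treated cultures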; conditions: S. cerevisiae cln2 rad14 strain, at 50.0 µM, stronger effect = higher value
Summary of the method: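 Test compounds were added to cln2 rad14 yeast cultures; inhibition of growth was then determined by comparison with vehicle treatment.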

[5] = NCI Yeast Anticancer Drug Screen. Data for the bub3 strain (AID 167); conditions: S. cerevisiae bub3 mutant strain, at 50.0 µM, stronger effect = higher value
Summary of the method: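 Growth of a checkpoint-deficient yeast mutant is measured after compound exposure. Values represent inhibition relative to vehicle.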

[6] = NCI Yeast Anticancer Drug Screen. Data for the mlh1 rad18 strain (AID 175); conditions: S. cerevisiae mlh1 rad18 strain growth inhibition; at 50.0 µM; stronger effect = higher value
Summary of the method: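 Inhibition values reflect reduced growth of mutant yeast versus vehicle-treated controls following compound exposure; the mutations affect DNA damage repair.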

Measured: growth inhibition

COc1ccc(CCn2cnn3c(=O)c4ccccc4nc3c2=O)cc1OC
inactive: [1] -24% | [2] -29.9% | [3] -9.1% | [4] -0.8% | [5] -17.4% | [6] -20.9%

O=[N+]([O-])c1ccc(Oc2ccc3ccccc3c2)c([N+](=O)[O-])c1
inactive: [1] -1.4% | [2] -17.9% | [3] 1.8% | [4] -56.5% | [5] -9.75% | [6] -14.3%

O=C(OCCOCBr)c1ccccc1
inactive: [1] -9.75% | [2] -32.5% | [3] 19.9% | [4] 18% | [5] 31.1% | [6] -14.3%

N#CC(=S)Nc1ccc(Cl)c(Cl)c1
inactive: [1] -4.8% | [2] 27.9% | [3] 22.6% | [4] -36% | [5] -1.95% | [6] 31.8%

Nc1c(Br)c(Br)cc2c1-c1ccc(Br)cc1C2
inactive: [1] 8.2% | [2] 3.75% | [3] -2.65% | [4] 8.75% | [5] 7.9% | [6] -4.7%

NC(=O)c1cnn(CCO)c1N
inactive: [1] 0.2% | [2] -3.35% | [3] 2.55% | [4] -15.6% | [5] 2.85% | [6] 12.6%

COC(=O)c1nsc(OC)c1Cl
inactive: [1] 22.1% | [2] -11.5% | [3] 15.8% | [4] 8.7% | [5] 23.6% | [6] 50.4%

CC(C)(C)C1=CC(=O)C(C(C)(C)C)=CC1=O
inactive: [1] -2.35% | [2] 3.2% | [3] -17.2% | [4] -55% | [5] -7% | [6] 17.7%

CC(=O)OCc1ccc([N+](=O)[O-])cc1
inactive: [1] -1.65% | [2] 0.25% | [3] -8.8% | [4] 8.05% | [5] -6.05% | [6] 6.1%

Cc1cc(Cl)ccc1N=Cc1ccc(C=Nc2ccc(Cl)cc2C)cc1
inactive: [1] 14.2% | [2] 3.6% | [3] -5.05% | [4] -1.55% | [5] 10.8% | [6] -0.5%

Cn1cnc2c1S(=O)(=O)NCN2
inactive: [1] 10.7% | [2] 3.15% | [3] -8.6% | [4] -3.2% | [5] 19.9% | [6] 6.7%

Cc1cn(CCCSCC2OC3OC4C(CO)OC(OC5C(CO)OC(OC6C(CO)OC(OC7C(CO)OC(OC8C(CO)OC(OC9C(CO)OC(OC2C(O)C3O)C(O)C9O)C(O)C8O)C(O)C7O)C(O)C6O)C(O)C5O)C(O)C4O)c(=O)[nH]c1=O (stereo unspecified)
inactive: [1] -21.6% | [2] -9.35% | [3] -18.4% | [4] 0% | [5] -1.85% | [6] -14.2%

Cn1nc2ccc3nccc(NCCNCCO)c3c2n1
inactive: [1] -3.65% | [2] -8.8% | [3] -4.65% | [4] 7.4% | [5] -4.8% | [6] -9.65%

O=C1NNCc2c1sc1ccccc21
inactive: [1] 0.25% | [2] -4.15% | [3] -17.4% | [4] -41.3% | [5] -11.7% | [6] 4.6%

COc1ccc(/C(Cl)=C(\CN(C)C)c2ccc(OC)c(OC)c2)cc1OC
inactive: [1] 41.5% | [2] 18.6% | [3] 10.3% | [4] 27.9% | [5] -5.85% | [6] 24.1%

COc1ccc(Cl)cc1NC(=O)c1ccccc1C(=O)O
inactive: [1] 1.2% | [2] 20.9% | [3] -3.2% | [4] -4.3% | [5] 12.4% | [6] -26.1%

Nc1cn[nH]c(=O)n1
inactive: [1] -3.6% | [2] 20.6% | [3] 2% | [4] 13.3% | [5] 10.4% | [6] 2.7%

C[Si](C)(C)CN=P(c1ccccc1)(c1ccccc1)c1ccccc1
inactive: [1] -29.6% | [2] -12.4% | [3] -19.2% | [4] 17.4% | [5] 3.7% | [6] -4.8%

CC(Nc1cc(Cl)ccc1C(=O)O)C(=O)O (stereo unspecified)
inactive: [1] 0.9% | [2] 14.7% | [3] -9.75% | [4] -40.1% | [5] -11.2% | [6] -8.05%

CCCCNCCS
inactive: [1] 14.1% | [2] -14.6% | [3] 2.7% | [4] 6.9% | [5] -8.55% | [6] 8.5%

CCCN(Cc1ccccc1)CC(O)c1ccc(Cl)cc1 (stereo unspecified)
inactive: [1] 0.95% | [2] 3.5% | [3] 32.2% | [4] 2.95% | [5] 32.9% | [6] 20.1%

CCCNCCC(=O)Nc1ccccc1C(=O)OCC
inactive: [1] 3.15% | [2] -18% | [3] 0.2% | [4] -43.1% | [5] 29.3% | [6] -6.25%

Cc1cccc(C[N+](C)(C)CCO)c1C
inactive: [1] -0.5% | [2] -13.2% | [3] 3.4% | [4] 6.7% | [5] 3.45% | [6] -20.6%

CCOC(=O)C(Nc1cc([N+](=O)[O-])ccc1C(=O)N1CCCCC1)(C(=O)OCC)N1CCCCC1
inactive: [1] 4.6% | [2] 12.8% | [3] 13.8% | [4] 3.8% | [5] 0.2% | [6] 15%

CN1C(=O)c2ccccc2NC(=O)C12O[C@@H]2c1cccc(O)c1 (stereo partly specified)
inactive: [1] 9% | [2] -0.55% | [3] 11.2% | [4] 8.9% | [5] 6.9% | [6] 8.05%

CN(C)CC(CN(C)C)C(O)c1ccccc1 (stereo unspecified)
inactive: [1] 2.4% | [2] -11.5% | [3] -6.35% | [4] 12% | [5] -4.8% | [6] -13.1%

O=C(Cl)CCc1ccnc2ccccc12
inactive: [1] 0.5% | [2] 3.25% | [3] 4.2% | [4] -8.45% | [5] 2.4% | [6] 11.2%

CC(=O)n1cc(CS)c(=O)[nH]c1=O
inactive: [1] -6.2% | [2] 1.2% | [3] -2.5% | [4] -15.2% | [5] -2.6% | [6] -19.4%

COC(=O)c1nc(=S)[nH]c(C(=O)OC)c1C(=O)c1cccnc1
inactive: [1] -4.3% | [2] 15.2% | [3] 17.4% | [4] 4.25% | [5] 39.4% | [6] 17.9%

CCOc1nc(N)nc(C)c1N=Nc1ccc(O)cc1
inactive: [1] -5.7% | [2] 6.2% | [3] 0.85% | [4] -43% | [5] -2.4% | [6] -0.4%

CCOC(=O)C(C(=O)c1cccnc1)C(C(=O)OCC)C(=O)c1cccnc1 (stereo unspecified)
inactive: [1] 5.1% | [2] 20.9% | [3] 6% | [4] 20.4% | [5] 12.1% | [6] 5.55%

CSC1(SC)CCCCCCCCCCC1
inactive: [1] -19.8% | [2] -17.2% | [3] -17.9% | [4] -15.9% | [5] -34.9% | [6] -29.4%

CCc1nc(-c2ccccc2)nc2c1nc(-c1cccc(C)c1)n2Nc1ccccc1
inactive: [1] 1.45% | [2] 3.1% | [3] -6.15% | [4] -3% | [5] -1.6% | [6] 24.1%

O=COCCCc1ccccc1
inactive: [1] 15.8% | [2] -1.85% | [3] 11.8% | [4] -5.2% | [5] 3.15% | [6] -23.7%

C1CCC(CCC2CCCC[N-]2)[N-]C1.[I][Co][I] (stereo unspecified)
inactive: [1] 48.3% | [2] 27.9% | [3] 47% | [4] -3% | [5] 33.7% | [6] 43.5%

CCOC(=O)c1ccc(N=c2sc3ccccc3nc2Nc2ccc(C(=O)OCC)cc2)cc1
inactive: [1] 2.75% | [2] -3.95% | [3] -2.05% | [4] 34% | [5] 2.3% | [6] 10.9%

N#CCCOC1C(OCCC#N)C(OCCC#N)C(OCCC#N)C(OCCC#N)C1OCCC#N (stereo unspecified)
inactive: [1] -14.2% | [2] -23.1% | [3] 8% | [4] 17.7% | [5] 28.2% | [6] 16.1%

C/C(=N\Sc1cccc([N+](=O)[O-])c1)c1ccccc1O
active: [1] 91.2% | [2] 96.5% | [3] 96.2% | [4] 90.8% | [5] 94% | [6] 96%

CC(C)S(=O)(=O)C(C)C
inactive: [1] 5.1% | [2] 0.35% | [3] -8.65% | [4] 11.7% | [5] -13.6% | [6] -5.85%

O=C(O)C1(NO)CCCCC1
inactive: [1] -6.9% | [2] 6.7% | [3] -11.8% | [4] -9% | [5] -12.6% | [6] -5.4%

CCN(CC)CC(Oc1ccccc1)C(=O)c1ccccc1 (stereo unspecified)
inactive: [1] -10.2% | [2] -15.7% | [3] 4.75% | [4] -30.1% | [5] -11.4% | [6] -7.4%
